# Data taken from PubChem BioAssay (NCATS).
# Values joined by “and” are separate entries in the source; they are usually repeats but may differ in a detail not shown here. Identical values can stand only once. Inconclusive results are not listed. Active and inactive are the calls of the source. Unless noted, calls follow the shape of the full dose curve.
# How the values were obtained:
# [1] = target: Estrogen receptor (Homo sapiens) (UniProt P03372); experiment: qHTS assay for small molecule antagonists of estrogen receptor alpha signaling (AID 588513; active = well fitted curve in the direction sought with a large enough effect in the signal ratio, with a control signal flat, not every such curve was filed as active; the % refers to the signal ratio; also: % is scaled to controls: 0 for no effect and ±100 for the full control effect)
# Summary of the method: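 ER-alpha-UAS-bla GripTite HEK 293 cells in medium with 2% charcoal/dextran-treated FBS were preincubated 4 h at 37 C, dosed with compound (1:2 titration), stimulated with 0.5nM 17-beta-estradiol for 18 h, then read by CCF4 beta-lactamase fluorescence.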
# [2] = target: Peroxisome proliferator-activated receptor gamma (Homo sapiens) (UniProt P37231); experiment: qHTS assay for small molecule agonists of peroxisome proliferator-activated receptor gamma signaling (AID 588536; active = well fitted curve in the direction sought with a large enough effect in the signal ratio, with a control signal flat, not every such curve was filed as active; the % refers to the signal ratio;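 also: 0% = DMSO basal wells and 100% = rosiglitazone at 2 µM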)
# Summary of the method: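 Test agents, titrated, stimulated HEK293 UAS-bla cells overnight (16 h, 37 C). Substrate CCF4 was then added for two hours at room temperature before fluorescence reading.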
# [3] = target: Peroxisome proliferator-activated receptor gamma (Homo sapiens) (UniProt P37231); experiment: qHTS assay for small molecule antagonists of peroxisome proliferator-activated receptor gamma signaling (AID 588537; active = well fitted inhibition curve with a large enough effect in the signal ratio, with a control signal flat, not every such curve was filed as active; the % refers to the signal ratio;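 also: reporter cells co-stimulated with 50 nM rosiglitazone agonist during compound treatment; % of control where 0% means no effect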)
# Summary of the method: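 PPAR-gamma-UAS-bla HEK293 cells (3000/well, 1% charcoal/dextran-stripped FBS) were preincubated 6-6.5 h at 37 C, given titrated compounds, then stimulated with 50 nM rosiglitazone for 16 h. Beta-lactamase activity was read with CCF4 dye; IC50 came from Hill fits.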
# [4] = target: Vitamin D3 receptor (Homo sapiens) (UniProt P11473); experiment: qHTS assay for small molecule antagonists of vitamin D receptor signaling (AID 588541);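 also: receptor activated by calcitriol during compound treatment; series mostly up to about 77 µM; % is scaled to controls: 0 for no effect and ±100 for the full control effect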
# Summary of the method: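 VDR-UAS-bla HEK293T cells (2000/well, 2% charcoal-stripped FBS) were treated with titrated compounds plus 1-alpha,25-dihydroxyvitamin D3 (50 nM or 3 nM final) for 16 h at 37 C. CCF4 beta-lactamase fluorescence was read; Hill fits gave IC50.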
# [5] = target: Vitamin D3 receptor (Homo sapiens) (UniProt P11473); experiment: qHTS assay for small molecule agonists of vitamin D receptor signaling (AID 588543);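 also: 0% = DMSO basal and 100% = reference agonist control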
# Summary of the method: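 GeneBLAzer VDR-UAS-bla HEK293T cells in 2% charcoal-stripped FBS medium were dosed with compound titrations for 16 h at 37 °C; CCF4 β-lactamase readout (405 nm ex, 460/530 nm em). EC50 and efficacy from Hill fits, normalized to 50 nM calcitriol (100%) and DMSO (0%).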
# [6] = target: Thyroid hormone receptor beta (Homo sapiens) (UniProt P10828); experiment: qHTS assay for small molecule agonists of thyroid hormone receptor beta signaling (AID 588545);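 also: 0% = DMSO only and 100% = 10 nM T3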
# Summary of the method: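 Stimulation of a TR-driven beta-lactamase reporter was quantified in GripTite HEK 293 cells. Compound series ran for 18 hrs; curves were normalized to T3 and DMSO controls and fitted to yield EC50.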
# [7] = qHTS assay for small molecule antagonists of retinoid X receptor alpha signaling (AID 588546; active = well fitted inhibition curve with a large enough effect in the signal ratio, with a control signal flat, not every such curve was filed as active; the % refers to the signal ratio;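 also: cells stimulated with 9-cis-retinoic acid as agonist; % is scaled to controls: 0 for no effect and ±100 for the full control effect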); conditions: HEK293T RXRa-UAS-bla, beta-lactamase ratio, antagonist mode; measured here: W530 green channel, cytotoxicity proxy
# Summary of the method: (§1)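 Beta-lactamase reporter inhibition, read as CCF4 fluorescence ratio (ex 405, em 460/530 nm) after 2 h at RT. HEK293T UAS-bla cells, 2500/well, were stimulated with 9-cis-RA at 500 or 100 nM final alongside test compound for 18 h at 37 C.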
# [8] = target: Retinoic acid receptor RXR-alpha (Homo sapiens) (UniProt P19793); experiment: as above; conditions: HEK293T RXRa-UAS-bla, beta-lactamase ratio, antagonist mode
# Summary of the method: as §1
# [9] = qHTS assay for small molecule activators of the p53 signaling pathway (AID 651743; active = well fitted activation curve with a large enough effect in the signal ratio, not every such curve was filed as active; the % refers to the signal ratio; also: series mostly up to about 92 µM; % of control where 0% means no effect); conditions: HCT-116 p53RE-bla, beta-lactamase FRET ratio, 16 h; activation: stronger effect = higher value
# Summary of the method: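 p53RE-bla HCT-116 cells with a stably integrated beta-lactamase reporter under p53 response elements were plated, rested 5 hours at 37 C/5% CO2, then exposed to compounds in DMSO for 16 hours at 37 C. LiveBLAzer B/G FRET substrate was read after 2 hours at room temperature.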
# [10] = target: Peroxisome proliferator-activated receptor alpha (Homo sapiens) (UniProt Q07869); experiment: qHTS assay for small molecule agonists of the peroxisome proliferator-activated receptor alpha (PPARalpha) signaling pathway (AID 651778; active = well fitted curve in the direction sought with a large enough effect; an effect the other way counts as inactive or inconclusive; also: % of control where 0% means no effect); conditions: PathHunter PPARalpha complementation, chemiluminescence, 6 h; max response: stronger effect = higher value
# Summary of the method: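 Cells plated at 2,000/well and held overnight at 37 C, 5% CO2, then compound added by pin tool for 6 hr; after PathHunter detection reagent and 60 min at room temperature, chemiluminescence from enzyme complementation was read.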
# [11] = qHTS assay for small molecule agonists of the antioxidant response element (ARE) signaling pathway measured by Nrf2-dependant transcriptional activity (AID 720636; active = well fitted curve in the direction sought with a large enough effect in the repeat runs; an effect the other way counts as inactive or inconclusive;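 also: HepG2 cells with an ARE-driven luciferase reporter; % of control where 0% means no effect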)
# Summary of the method: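 In HepG2 cells engineered with an Nrf2-responsive luciferase gene, ARE induction was quantified as luminescence after 16 hr compound treatment at 37 C.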
# [12] = qHTS assay for small molecule agonists of the antioxidant response element (ARE) signaling pathway measured by Nrf2-dependant transcriptional activity - cell viability counter screen (AID 720653; active = well fitted curve in the direction sought with a large enough effect in the repeat runs; an effect the other way counts as inactive or inconclusive; also: % is scaled to controls: 0 for no effect and ±100 for the full control effect); conditions: ARE-bla HepG2 viability, CellTiter-Glo ATP luminescence, 16 h; max response: stronger effect = lower value
# Summary of the method: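 ARE-bla HepG2 cells (2,000/well) rested 5 hrs at 37C/5% CO2, then exposed to compounds in DMSO for 16 hrs. Viability was read in the same wells as intracellular ATP by luminescence, 30 min at room temperature after reagent addition.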
# [13] = qHTS assay for cell viability of HEK293 cells (AID 743288; active = well fitted curve in the direction sought with a large enough effect; an effect the other way counts as inactive or inconclusive; also: % is scaled to controls: 0 for no effect and ±100 for the full control effect; nearly all actives have a fitted effect of over 50% in size); conditions: ATP luminescence (CellTiter-Glo), 18 h; max response: stronger effect = lower value
# Summary of the method: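 Parental HEK293 cells were seeded at 2,000 cells/well, rested at least 5 h at 37 C, then exposed to compounds in DMSO for 18 h at 37 C. Viability was read as ATP-dependent luciferase luminescence after 30 min at room temperature.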
# [14] = target: Peroxisome proliferator-activated receptor delta (Homo sapiens) (UniProt Q03181); experiment: qHTS assay for small molecule agonists of peroxisome proliferator-activated receptor delta signaling (AID 588534);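 also: 0% = DMSO basal wells and 100% = positive control agonist at 10 µM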
# Summary of the method: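 Cell-based beta-lactamase reporter assay run in agonist mode: cells seeded and incubated 5 hrs at 37 C, compounds added and incubated 18 hrs at 37 C. CCF4 dye fluorescence read after 2 hrs at RT; EC50 and efficacy from Hill fits.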
# [15] = qHTS assay for small molecule antagonists of peroxisome proliferator-activated receptor delta signaling (AID 588535); conditions: HEK293T PPARd-UAS-bla, beta-lactamase FRET ratio, 18 h; 460 nm channel;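 also: cells co-treated with a PPAR-delta agonist as stimulator during compound exposure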
# Summary of the method: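 GeneBLAzer PPAR-delta-UAS-bla HEK293T cells in medium with 2% charcoal/dextran FBS were preincubated 5 hrs at 37 C, then given compounds, incubated 18 hrs at 37 C, and read by CCF4 beta-lactamase fluorescence; IC50 from Hill fits.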
# [16] = qHTS assay for small molecule agonists of retinoid X receptor alpha signaling (AID 588544); conditions: HEK293T RXRa-UAS-bla, beta-lactamase reporter, 18 h; 530 nm emission;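 as to activation: 0% = DMSO basal wells and 100% = reference agonist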
# [17] = target: Retinoic acid receptor RXR-alpha (Homo sapiens) (UniProt P19793); experiment: as above
# [18] = qHTS assay for environmental chemicals that activate the Aryl hydrocarbon Receptor (AhR) signaling pathway (AID 651777; active = well fitted curve in the direction sought with a large enough effect; an effect the other way counts as inactive or inconclusive; also: % of control where 0% means no effect; nearly all actives have a fitted effect of over 15% in size); conditions: 1A2-DRE human hepatoma cells, luciferase, 24 h; activation: stronger effect = higher value
# Summary of the method: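 Measured luciferase activity, read 30 min after One-Glo addition at room temperature, from human hepatoma cells bearing a dioxin response element–CYP1A2 promoter reporter and exposed to compound for 24 hr at 37 C.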
# [19] = qHTS assay for cell viability of the p53RE-bla HCT-116 cell line (AID 743292; active = well fitted curve in the direction sought with a large enough effect; an effect the other way counts as inactive or inconclusive; also: % is scaled to controls: 0 for no effect and ±100 for the full control effect; nearly all actives have a fitted effect of over 55% in size)
# Summary of the method: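 Intracellular ATP of p53RE-bla HCT-116 cells measured by luciferase luminescence following 16 h compound incubation at 37 C; DMSO-only wells served as vehicle controls.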
# [20] = target: Nuclear receptor subfamily 1 group I member 2 (Rattus norvegicus) (UniProt Q9R1A7); experiment: qHTS assay for small molecule activators of the rat pregnane X receptor (rPXR) signaling pathway (AID 651751; call rule not given here; also: 0% is about no effect); conditions: rPXR reporter cells, luciferase (One-Glo), 24 h
# Chain of Nuclear receptor subfamily 1 group I member 2 (Rattus norvegicus) (Q9R1A7 whole entry, looked up): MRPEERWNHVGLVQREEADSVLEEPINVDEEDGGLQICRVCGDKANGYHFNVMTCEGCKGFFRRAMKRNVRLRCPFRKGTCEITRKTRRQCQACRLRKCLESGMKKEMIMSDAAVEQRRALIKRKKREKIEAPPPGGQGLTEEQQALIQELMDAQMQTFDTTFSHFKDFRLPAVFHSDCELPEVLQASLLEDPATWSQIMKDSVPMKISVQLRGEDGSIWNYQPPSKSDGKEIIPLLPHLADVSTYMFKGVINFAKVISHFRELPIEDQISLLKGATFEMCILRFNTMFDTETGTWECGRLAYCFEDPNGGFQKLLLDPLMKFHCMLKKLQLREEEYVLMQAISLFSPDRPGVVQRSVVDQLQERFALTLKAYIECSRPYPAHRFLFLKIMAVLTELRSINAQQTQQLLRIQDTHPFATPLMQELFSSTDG
# Chain of Estrogen receptor (Homo sapiens) (P03372 whole entry, looked up): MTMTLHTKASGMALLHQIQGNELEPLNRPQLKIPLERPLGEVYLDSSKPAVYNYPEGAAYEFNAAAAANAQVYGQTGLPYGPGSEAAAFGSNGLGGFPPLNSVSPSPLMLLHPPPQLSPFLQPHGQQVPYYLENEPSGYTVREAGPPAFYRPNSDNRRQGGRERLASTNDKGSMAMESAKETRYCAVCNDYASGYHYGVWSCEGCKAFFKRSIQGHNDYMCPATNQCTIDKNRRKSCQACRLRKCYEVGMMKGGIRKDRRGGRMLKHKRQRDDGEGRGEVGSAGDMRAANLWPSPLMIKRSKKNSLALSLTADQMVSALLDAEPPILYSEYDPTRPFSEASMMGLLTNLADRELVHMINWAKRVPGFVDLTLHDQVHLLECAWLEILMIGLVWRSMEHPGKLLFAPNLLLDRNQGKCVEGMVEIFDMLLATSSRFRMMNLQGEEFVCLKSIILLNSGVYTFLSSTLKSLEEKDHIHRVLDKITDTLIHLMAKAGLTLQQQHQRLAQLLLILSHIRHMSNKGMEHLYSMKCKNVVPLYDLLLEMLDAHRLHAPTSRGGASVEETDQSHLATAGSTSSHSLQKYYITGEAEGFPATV
# Chain of Thyroid hormone receptor beta (Homo sapiens) (P10828 whole entry, looked up): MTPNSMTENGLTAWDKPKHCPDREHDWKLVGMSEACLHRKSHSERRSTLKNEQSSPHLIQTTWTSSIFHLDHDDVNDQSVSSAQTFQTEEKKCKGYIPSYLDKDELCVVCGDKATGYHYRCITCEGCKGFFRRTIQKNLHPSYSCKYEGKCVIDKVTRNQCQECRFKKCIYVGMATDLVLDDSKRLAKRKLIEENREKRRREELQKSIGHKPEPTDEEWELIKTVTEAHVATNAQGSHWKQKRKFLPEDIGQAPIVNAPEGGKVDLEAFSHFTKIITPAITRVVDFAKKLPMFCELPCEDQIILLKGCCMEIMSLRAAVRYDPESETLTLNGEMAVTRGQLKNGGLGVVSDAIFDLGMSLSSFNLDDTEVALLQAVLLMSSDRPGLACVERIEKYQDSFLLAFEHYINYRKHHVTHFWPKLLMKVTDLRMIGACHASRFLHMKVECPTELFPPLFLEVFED
# Chain of Peroxisome proliferator-activated receptor gamma (Homo sapiens) (P37231 whole entry, looked up): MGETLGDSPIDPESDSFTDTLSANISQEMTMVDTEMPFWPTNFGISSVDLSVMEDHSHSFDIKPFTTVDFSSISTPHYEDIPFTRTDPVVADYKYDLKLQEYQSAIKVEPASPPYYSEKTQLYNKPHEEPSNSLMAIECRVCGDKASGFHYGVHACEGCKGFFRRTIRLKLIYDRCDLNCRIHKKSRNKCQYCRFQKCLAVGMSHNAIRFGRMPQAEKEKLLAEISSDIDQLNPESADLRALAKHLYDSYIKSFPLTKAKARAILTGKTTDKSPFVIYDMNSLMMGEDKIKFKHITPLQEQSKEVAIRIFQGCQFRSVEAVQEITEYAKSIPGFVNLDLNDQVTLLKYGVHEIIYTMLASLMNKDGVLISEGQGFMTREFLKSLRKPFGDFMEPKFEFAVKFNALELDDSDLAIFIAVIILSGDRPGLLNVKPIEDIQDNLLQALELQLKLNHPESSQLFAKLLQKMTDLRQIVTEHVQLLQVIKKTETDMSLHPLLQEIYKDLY
# Chain of Peroxisome proliferator-activated receptor alpha (Homo sapiens) (Q07869 whole entry, looked up): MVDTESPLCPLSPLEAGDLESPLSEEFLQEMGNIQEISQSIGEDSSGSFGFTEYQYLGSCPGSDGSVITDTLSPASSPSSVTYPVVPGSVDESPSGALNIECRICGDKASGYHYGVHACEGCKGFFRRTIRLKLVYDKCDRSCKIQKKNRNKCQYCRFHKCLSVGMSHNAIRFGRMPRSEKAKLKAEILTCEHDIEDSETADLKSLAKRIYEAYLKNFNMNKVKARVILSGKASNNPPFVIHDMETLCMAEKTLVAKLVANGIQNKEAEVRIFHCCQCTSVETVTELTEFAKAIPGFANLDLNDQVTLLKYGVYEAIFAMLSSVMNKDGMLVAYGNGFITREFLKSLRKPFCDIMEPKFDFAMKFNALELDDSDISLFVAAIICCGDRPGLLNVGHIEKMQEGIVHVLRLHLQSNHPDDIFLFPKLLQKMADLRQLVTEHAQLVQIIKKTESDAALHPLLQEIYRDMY
# Chain of Vitamin D3 receptor (Homo sapiens) (P11473 whole entry, looked up): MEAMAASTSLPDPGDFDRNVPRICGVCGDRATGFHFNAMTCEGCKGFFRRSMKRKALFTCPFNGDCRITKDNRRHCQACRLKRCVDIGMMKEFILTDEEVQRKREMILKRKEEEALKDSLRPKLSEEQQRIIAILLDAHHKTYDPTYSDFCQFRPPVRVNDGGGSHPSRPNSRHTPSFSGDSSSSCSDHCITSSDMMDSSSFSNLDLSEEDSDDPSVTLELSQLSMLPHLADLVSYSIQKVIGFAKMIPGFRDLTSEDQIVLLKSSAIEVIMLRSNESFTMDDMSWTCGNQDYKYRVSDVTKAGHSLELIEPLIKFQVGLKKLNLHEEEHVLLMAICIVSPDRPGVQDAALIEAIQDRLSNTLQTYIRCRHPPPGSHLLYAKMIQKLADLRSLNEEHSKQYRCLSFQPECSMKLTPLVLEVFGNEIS
# Chain of Peroxisome proliferator-activated receptor delta (Homo sapiens) (Q03181 whole entry, looked up): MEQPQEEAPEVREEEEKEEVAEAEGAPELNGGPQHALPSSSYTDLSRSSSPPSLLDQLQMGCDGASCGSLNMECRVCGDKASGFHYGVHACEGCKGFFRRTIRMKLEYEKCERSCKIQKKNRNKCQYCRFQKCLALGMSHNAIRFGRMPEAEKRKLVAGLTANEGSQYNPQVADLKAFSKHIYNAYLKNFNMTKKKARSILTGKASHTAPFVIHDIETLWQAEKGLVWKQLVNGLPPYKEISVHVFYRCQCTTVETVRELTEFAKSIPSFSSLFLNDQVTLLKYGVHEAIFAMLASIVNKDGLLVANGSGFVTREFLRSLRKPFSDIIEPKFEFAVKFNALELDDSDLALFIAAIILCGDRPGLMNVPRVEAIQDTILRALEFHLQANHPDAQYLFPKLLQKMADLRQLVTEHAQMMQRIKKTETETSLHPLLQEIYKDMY
# Chain of Retinoic acid receptor RXR-alpha (Homo sapiens) (P19793 whole entry, looked up): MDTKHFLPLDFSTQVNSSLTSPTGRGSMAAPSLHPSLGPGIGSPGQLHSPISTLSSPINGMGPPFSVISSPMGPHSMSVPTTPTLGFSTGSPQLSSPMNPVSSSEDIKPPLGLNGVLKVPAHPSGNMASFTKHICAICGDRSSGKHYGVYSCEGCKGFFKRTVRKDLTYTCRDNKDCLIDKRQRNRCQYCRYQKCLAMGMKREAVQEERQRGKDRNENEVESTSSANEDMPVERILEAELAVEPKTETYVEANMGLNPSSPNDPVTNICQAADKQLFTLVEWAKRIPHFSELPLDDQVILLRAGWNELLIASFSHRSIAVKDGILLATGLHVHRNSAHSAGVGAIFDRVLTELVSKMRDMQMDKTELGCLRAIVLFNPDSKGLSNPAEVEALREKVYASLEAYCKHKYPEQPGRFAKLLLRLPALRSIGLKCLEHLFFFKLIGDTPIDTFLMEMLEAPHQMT
SMILES,Potency [1],Potency [2],Potency [3],Potency [4],outcome [5],Potency [6],max response [7],max response [8],activation [9],max response [10],Potency [11],max response [12],max response [13],outcome [14],max response [15] [%],max response [16],Potency [17],activation [18],Potency [19],max response [20]
CCOP(=S)(OCC)Oc1nc(Cl)n(C(C)C)n1,inactive,inactive,inactive,inactive,inactive,inactive,10.5%,14.2% (inactive),-5.02% (inactive),0.789% (inactive),inactive,-6.76% (inactive),6.35% (inactive),–,–,–,–,–,–,–
COc1cc(OC)nc(NC(=O)NS(=O)(=O)c2ncccc2C(F)(F)F)n1,–,inactive,–,inactive,–,inactive,-9.13%,2.48% (inactive),-1.26% (inactive),-1.83% (inactive),inactive,-1.73% (inactive),-6.81% (inactive),inactive,-12.7,-4.69%,inactive,1.17% (inactive),inactive,0.924% (inactive)
COC(=O)NS(=O)(=O)c1ccc(N)cc1,inactive,–,inactive,inactive,inactive,inactive,6.39% and -8.17%,-10.8% (inactive) and -3.57% (inactive),-7.42% (inactive) and -0.724% (inactive),0.635% (inactive) and -1.36% (inactive),inactive,9.3% (inactive) and -4.17% (inactive),0.196% (inactive) and -9.27% (inactive),inactive,-5.88,-13.8% and -12.5%,inactive,-0.0088% (inactive) and 0.402% (inactive),inactive,2.14% (inactive) and -3.25% (inactive)
Nc1cnn(-c2ccccc2)c(=O)c1Cl,inactive,inactive,inactive,–,–,inactive,-1.68%,-7.65% (inactive),-0.0509% (inactive),-1.54% (inactive),inactive,11.3% (inactive),-10.4% (inactive),inactive,13.7,-6.12%,inactive,6.85% (inactive),inactive,4.89% (inactive)
CCOP(N)(=O)Oc1ccc(SC)c(C)c1 (centres undefined),–,inactive,inactive,inactive,inactive,–,-11.1%,-26.2% (inactive),-1.01% (inactive),-3.39% (inactive),inactive,-8.16% (inactive),-8.45% (inactive),inactive,41.4,-16.6%,inactive,0.564% (inactive),inactive,4.69% (inactive)
CS/C(C)=N/OC(=O)N(C)SN(C)C(=O)O/N=C(\C)SC,–,inactive,–,–,–,inactive,3.2%,15.5% (inactive),-1.16% (inactive),–,inactive,6.17% (inactive),-6.07% (inactive),inactive,-23.5,–,–,3.44% (inactive),inactive,-5.16% (inactive)
CCC/C(=N\OCC)C1=C(O)CC(CC(C)SCC)CC1=O (centres undefined),inactive,inactive,inactive,inactive,inactive,inactive,-1.11%,-23% (inactive),-6.84% (inactive),0.062% (inactive),inactive,-2.32% (inactive),-13.8% (inactive),inactive,-49.6,-4.54%,inactive,1.24% (inactive),inactive,0.0341% (inactive)
O=[N+]([O-])Nc1nccn1Cc1ccc(Cl)nc1,–,inactive,inactive,inactive,–,inactive,-3.06%,5.37% (inactive),-1.74% (inactive),–,inactive,-10.2% (inactive),-8% (inactive),inactive,19.2,-15.2%,inactive,–,inactive,-4.49% (inactive)
COP(=S)(OC)Oc1c(Cl)cc(C)cc1Cl,inactive,inactive,–,inactive,inactive,inactive,-6.8%,-12.7% (inactive),7.93% (inactive),5.67% (inactive),inactive,-1.53% (inactive),-18.5% (inactive),inactive,-4.3,0.267%,inactive,–,inactive,1.76% (inactive)
O=Cc1cccc(Oc2ccccc2)c1,inactive,–,inactive,inactive,inactive,–,1.81%,1.63% (inactive),–,4.39% (inactive),inactive,2.38% (inactive),-4.08% (inactive),inactive,10.7,6.44%,inactive,-0.398% (inactive),inactive,0.0469% (inactive)
CCSCCSP(=O)(OC)OC,–,inactive,inactive,–,inactive,inactive,-9.27%,-0.524% (inactive),2.18% (inactive),-0.363% (inactive),inactive,-6.91% (inactive),-1.87% (inactive),inactive,-10.5,1.71%,inactive,-0.526% (inactive),inactive,-1.46% (inactive)
CC(C)(C#N)N=NC(C)(C)C#N,inactive,inactive,–,–,inactive,–,-2.24%,-0.927% (inactive),-7.6% (inactive),-0.208% (inactive),inactive,-0.383% (inactive),-5.77% (inactive),inactive,3.24,-3.46%,inactive,3.1% (inactive),inactive,0.774% (inactive)
